Consider 25 molecules from PubChem BioAssay (EPA / NIEHS).

Values joined by “and” are separate entries in the source; they are usually repeats but may differ in a detail not shown here. Equal values may be shown once. Records with an inconclusive call do not appear. Some compounds were tested as several samples or in several runs, with calls that do not always agree. Active and inactive are the calls of the source. The calls were made as follows: active = hit-call score of the fitted dose curve at least 0.9, where 1 is the maximum; inconclusive = response in the unintended direction; inactive = score below 0.9.

Assay [1] in a line: TOX21_p53_BLA_p2_viability: Viability Assessment in the Tox21 HCT-116 p53 Agonism Beta-lactamase Assay, Phase 2 (AID 2283591).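 Also: compound exposure lasted 16 h at 37 °C; actives lower the ATP signal meaning cytotoxicity.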 The essentials:
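Cytotoxicity readout: CellTiter-Glo ATP luminescence, 30 min at room temperature, after the beta-lactamase read. Cells were HCT116 exposed 16 h at 37C to compounds pin-transferred at 217-fold dilution from DMSO stocks.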

Assay [2] deals with Cellular tumor antigen p53 (Homo sapiens) (UniProt P04637). Put plainly: TOX21_p53_BLA_p2_ratio: Tox21 HCT-116 p53 Agonism Beta-lactamase Assay, Ratio, Phase 2 (AID 2283592). In outline:
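HCT-116 cells with p53-responsive beta-lactamase reporter, 4000 cells/well, preincubated 5 h, then compound in DMSO (217-fold dilution) for 16 h at 37C. CCF4-AM substrate 2 h at room temperature; 460/530 nm emission ratio fitted upward versus DMSO.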

A short description of assay [3]: TOX21_p53_BLA_p3_viability: Viability Assessment in the Tox21 HCT-116 p53 Agonism Beta-lactamase Assay, Phase 3 (AID 2283593).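 Also: cells exposed to compound for 16 h before reading.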 In outline: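 Cellular ATP was quantified by CellTiter-Glo luminescence, read after 30 min at room temperature. Beforehand, HCT116 cells (4000/well) received compound 5 h post-seeding, 217-fold diluted from DMSO, then incubated 16 h at 37C.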

Assay [4] addresses Cellular tumor antigen p53 (Homo sapiens) (UniProt P04637). Put plainly: TOX21_p53_BLA_p3_ratio: Tox21 HCT-116 p53 Agonism Beta-lactamase Assay, Ratio, Phase 3 (AID 2283596). The essentials: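 HCT116 p53-bla cells (4000/well) given compound in DMSO (217-fold dilution) after 5 h, incubated 16 h at 37C. CCF4-AM substrate 2 h at room temperature; 460/530 nm emission ratio, gain fitted against DMSO.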

Assay [5] is described as follows: TOX21_p53_BLA_p4_viability: Viability Assessment in the Tox21 HCT-116 p53 Agonism Beta-lactamase Assay, Phase 4 (AID 2283597).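 Also: hits lower the luminescence signal meaning cytotoxicity.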 The essentials: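 HCT-116 p53-bla cells, 4000/well, dosed after 5 h attachment and incubated 16 h at 37 °C, 5% CO2. Viability from CellTiter-Glo ATP luminescence after 30 min at room temperature, taken after the beta-lactamase read; loss of signal indicates cytotoxicity.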

In assay [6] the target is Cellular tumor antigen p53 (Homo sapiens) (UniProt P04637). Put plainly: TOX21_p53_BLA_p5_ratio: Tox21 HCT-116 p53 Agonism Beta-lactamase Assay, Ratio, Phase 5 (AID 2283599). In outline:
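Beta-lactamase reporter ratio (blue 460 nm over green 530 nm, 405 nm excitation) after 2 h CCF4-AM loading, in HCT-116 cells exposed 16 h at 37 C to compounds pinned at 217-fold dilution. Increases relative to DMSO baseline scored.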

The nature of assay [7]: TOX21_p53_BLA_p5_viability: Viability Assessment in the Tox21 HCT-116 p53 Agonism Beta-lactamase Assay, Phase 5 (AID 2283600). In outline:
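HCT-116 p53 beta-lactamase reporter cells, 4000/well, were exposed to compound (pin transfer, 217-fold dilution) for 16 hours at 37C. Cellular ATP was read by CellTiter-Glo luminescence after 30 min at room temperature.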

In assay [8] the target is Cellular tumor antigen p53 (Homo sapiens) (UniProt P04637). Briefly: TOX21_p53_BLA_p4_ratio: Tox21 HCT-116 p53 Agonism Beta-lactamase Assay, Ratio, Phase 4 (AID 2283601). In outline:
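Signal is the blue/green (460nm/530nm) ratio of cleaved versus uncleaved CCF4-AM substrate, read after 2 h substrate loading. Cells were HCT116 carrying the p53-responsive beta-lactamase reporter, dosed 16 h at 37C, 5% CO2; CellTiter-Glo measured in parallel.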

Sequence of Cellular tumor antigen p53 (Homo sapiens) (P04637 whole entry, looked up): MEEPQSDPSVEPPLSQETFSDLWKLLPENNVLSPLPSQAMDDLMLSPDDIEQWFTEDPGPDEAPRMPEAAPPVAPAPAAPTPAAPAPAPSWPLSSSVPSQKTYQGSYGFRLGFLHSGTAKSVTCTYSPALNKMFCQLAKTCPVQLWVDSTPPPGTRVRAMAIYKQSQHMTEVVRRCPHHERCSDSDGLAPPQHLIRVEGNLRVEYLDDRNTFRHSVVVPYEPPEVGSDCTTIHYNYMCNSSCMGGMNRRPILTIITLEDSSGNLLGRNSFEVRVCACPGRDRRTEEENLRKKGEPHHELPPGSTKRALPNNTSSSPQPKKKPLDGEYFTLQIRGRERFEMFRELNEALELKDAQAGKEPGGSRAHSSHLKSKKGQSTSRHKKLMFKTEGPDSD

On to `C1=CC2C3C=CC(C3)C2C1` (centres undefined), for which the outcome in assay [1], in assay [2], in assay [3], in assay [4], in assay [5] and in assay [6] was inactive. For the same molecule, the outcome in assay [7] and in assay [8] was inactive.
As for `CC1(C)O[C@@H]2[C@@H](CO[C@@]3(COS(N)(=O)=O)OC(C)(C)O[C@@H]23)O1`, the molecule was called inactive in assay [1], in assay [2], in assay [3], in assay [4], in assay [5] and in assay [7]. Besides, the outcome in assay [8] was inactive.
`CCCC[P+](CCCC)(CCCC)CCCC`: the molecule was called inactive in assay [1], in assay [2], in assay [3], in assay [4], in assay [5] and in assay [6]. Also, the molecule was classed as inactive in assay [7] and in assay [8]. The AC50 (in general, the concentration giving half of the maximal activity seen) in assay [7] is 14.5 µM (active).
Regarding `c1ccc2[nH]cnc2c1`, the molecule was classed as inactive in assay [1], in assay [2], in assay [3], in assay [4], in assay [5] and in assay [6]. In addition, the outcome in assay [8] was inactive.
In the case of `Clc1ccc(C(c2ccccc2Cl)C(Cl)Cl)cc1` (centres undefined), the AC50 in assay [1] was 46.1 µM (active) and 30.1 µM (active); in assay [2], 83.3 µM (active) and 39.1 µM (active); in assay [3], 67.7 µM (active) and 31.2 µM (active); in assay [4] it was 55.9 µM (active) and 37.2 µM (active); in assay [5], 64.3 µM (active) and 25.8 µM (active); in assay [6] it was 83.4 µM (active) and 42.3 µM (active). Besides, the AC50 was 72.7 µM (active) and 35.9 µM (active) in assay [7]; 82.4 µM (active) and 36.6 µM (active) in assay [8].
Take `CN1CCOCC1`: the call in assay [1], in assay [2], in assay [4], in assay [6] and in assay [7] was inactive.
Turning to `O=C(CC(=O)c1ccccc1)c1ccccc1`, the molecule was classed as inactive in assay [1], in assay [2], in assay [3], in assay [4], in assay [5] and in assay [6]. In addition, the call in assay [7] and in assay [8] was inactive.
Regarding `COC(=O)c1cccnc1`, the molecule was classed as inactive in assay [1], in assay [2], in assay [3], in assay [4], in assay [5] and in assay [6]. For the same molecule, the result in assay [7] and in assay [8] was inactive.
As to `CN(C)C(=S)SC(=S)N(C)C`, the molecule was called inactive in assay [1], in assay [2], in assay [3], in assay [4], in assay [5] and in assay [6]. Besides, the outcome in assay [8] was inactive.
On to `Nc1ccccc1[N+](=O)[O-]`, for which the outcome in assay [1], in assay [2], in assay [3], in assay [4], in assay [5] and in assay [6] was inactive. The outcome in assay [7] and in assay [8] was inactive.
Consider `O=C1OC(=O)c2c(Cl)c(Cl)c(Cl)c(Cl)c21`, for which the result in assay [1], in assay [2], in assay [3], in assay [4], in assay [5] and in assay [6] was inactive. Also, the call in assay [7] and in assay [8] was inactive.
On to `C=CC(=O)OCCCC`, for which the call in assay [1], in assay [2], in assay [3], in assay [4], in assay [5] and in assay [6] was inactive. Besides, the call in assay [7] and in assay [8] was inactive.
On to `CCCCC1(COC(=O)CCC(=O)O)C(=O)N(c2ccccc2)N(c2ccccc2)C1=O`, for which the outcome in assay [1], in assay [2], in assay [3], in assay [4], in assay [5] and in assay [6] was inactive. Also, the call in assay [7] and in assay [8] was inactive.
For `COC(C)(C)CCO`, the outcome in assay [1], in assay [2], in assay [6], in assay [7] and in assay [8] was inactive.
Turning to `CC1CC(O)CC(C)(C)C1` (centres undefined), the molecule was called inactive in assay [1], in assay [2], in assay [3], in assay [4], in assay [5] and in assay [6]. The result in assay [7] and in assay [8] was inactive.
Consider `CCc1ccc(O)cc1`, for which the call in assay [1], in assay [2], in assay [3], in assay [4], in assay [5] and in assay [6] was inactive. For the same molecule, the molecule was classed as inactive in assay [7].
Take `CC(=O)C1(C)CC2=C(CCCC2(C)C)CC1C` (centres undefined): the call in assay [1], in assay [2], in assay [3], in assay [4], in assay [5] and in assay [6] was inactive. Also, the result in assay [7] and in assay [8] was inactive.
For `OCCc1ccccc1`, the outcome in assay [1], in assay [2], in assay [3], in assay [4], in assay [6] and in assay [8] was inactive.
`COCCOCCOCCO`: the call in assay [1], in assay [2], in assay [3], in assay [4], in assay [6] and in assay [7] was inactive.
Consider `CCC(Cl)C(Cl)C(Cl)CC(Cl)C(Cl)C(C)Cl` (centres undefined), for which the call in assay [1], in assay [2], in assay [3], in assay [4], in assay [5] and in assay [6] was inactive. Further, the call in assay [7] and in assay [8] was inactive.
`O=C1c2ccccc2C(=O)c2c(O)ccc(O)c21`: the molecule was classed as inactive in assay [1], in assay [2], in assay [3], in assay [4], in assay [5] and in assay [6]. Further, the molecule was called inactive in assay [7] and in assay [8].
As to `NC1CCCCC1N` (centres undefined), the molecule was called inactive in assay [1], in assay [2], in assay [3], in assay [5], in assay [6] and in assay [7]. Besides, the result in assay [8] was inactive.
For `NCC1CCCC(CN)C1` (centres undefined), the call in assay [1], in assay [2], in assay [4], in assay [6], in assay [7] and in assay [8] was inactive.
As for `COC(=O)Nc1ccc(Cl)c(Cl)c1`, the result in assay [1], in assay [2], in assay [3], in assay [4], in assay [5] and in assay [6] was inactive. For the same molecule, the call in assay [7] and in assay [8] was inactive.
As for `CCCCCc1ccco1`, the molecule was classed as inactive in assay [1], in assay [2], in assay [4], in assay [5], in assay [6] and in assay [7]. In addition, the result in assay [8] was inactive. In assay [3], the AC50 was 58 µM (active).
